Measured values: PubChem BioAssay (Tox21)
Inconclusive results are not listed. Where a call stands in place of a potency, no number is given. Values without a mark were called inactive. Active and inactive are the calls of the source. The call rests on the fitted dose curve.

experiment: Nuclear factor erythroid 2-related factor 2/antioxidant responsive element (Nrf2/ARE) small molecule agonists: luciferase reporter gene qHTS assay in human keratinocytes (AID 1919969); details: KeratinoSens HaCaT ARE-luciferase, luminescence, 24 h; series mostly up to 92.4 µM; further: nearly all actives have a fitted effect of over 35% in size
Excerpt: National Center for Advancing Translational Sciences [NCATS]
Division of Preclinical Innovation [DPI]
U.S. Environmental Protection Agency [EPA]
National Institutes of Environmental Health Sciences [NIEHS]
National Toxicology Program [NTP]
U.S. Food and Drug Administration [FDA]
Oxidative stress has been implicated in the pathogenesis of a variety of diseases ranging from cancer to neurodegeneration. The antioxidant response element (ARE) signaling pathway plays an important role in the amelioration of oxidative stress. The KeratinoSens (Givaudan, Switzerland) is an in vitro test method which quantifies luciferase induction as a measure of activation of Keap1-Nrf2-antioxidationt/electrophile response element (ARE) dependant pathway in HaCaT human keratinocytes stably transfected with a selectable plasmid. The KeratinoSens assay is a cell-based assay with a reporter cell line to detect potential skin sensitizers by their ability to induce the Nrf2/ARE-response. The activation of the report gene under culture conditions can be detected by ONE-Glo Luciferase Assay System (Promega, Madison, WI). This cell line has been used to screen the Tox21 10K compound library to identify agonists that induce oxidative stress. The cytotoxicity of the Tox21 compound library against the KS-ARE cell line was tested in parallel by measuring the cell viability using CellTiter- Fluor assay system (Promega, Madison, WI) in the same wells.
HaCaT derived cell line KeratinoSens were dispensed at 1,500 cells/5uL/well in 1536-well white wall/solid bottom plates using a Multidrop Combi (ThermoFisher Scientific, Waltham, MA) dispenser. After the assay plates were incubated at 37 C/5% CO2 for 5 h, 23 nL of compounds dissolved in DMSO, positive controls or DMSO only was transferred to the assay plate by a pintool workstation (Kalypsys, San Diego, CA). The plates were incubated at 37 C/5% CO2 for 23 h, followed by addition of 1uL/well of CellTiter-Fluor reagent into the assay plates using a Flying Reagent Dispenser (Aurora Discovery, San Diego, CA) for cell viability readout that measures cytotoxicity. After 1 h incubation at 37 C/5% CO2 the fluorescence intensity was measured using a ViewLux (PerkinElmer, Shelton, CT) plate reader. Then 4uL/well of One-Glo were added using a Flying Reagent Dispenser. After the plates were incubated at room temperature for 30 min, the luminescence intensity in the assay plates was measured using ViewLux plate reader.
Potency means the concentration at half of the fitted maximal effect.

Row | Structure (SMILES) | Potency | activity, positive = activation
1 | O=S(=O)(O)c1ccc(N=Nc2c(O)ccc3ccccc23)cc1 | inactive | –
2 | CCCC(C(=O)OCCN(CC)CC)(c1ccccc1)c1ccccc1 | inactive | –
3 | Cc1cc(Br)ccc1NC(=O)CCl | 13.7 µM (active) | –
4 | CCCCCC(=O)OCCc1ccccc1 | inactive | –
5 | O=C1C=CCCC1 | inactive | –
6 | Cc1ccc(CCn2c3c(c4cc(Cl)ccc42)CN(C)CC3)cn1 | inactive | –
7 | CC1=CP(=O)(c2ccccc2)CC1 (stereo not given) | inactive | –
8 | O=C1CCCCCCCCCCOCCCCO1 | 30.6 µM (active) | –
9 | Oc1ccc(C2CNCCc3c2cc(O)c(O)c3Cl)cc1 (stereo not given) | inactive | –
10 | Cc1ccc(S(=O)(=O)NC(=O)NN2CC3CCCC3C2)cc1 (stereo not given) | inactive | –
11 | O=C(C1CCCCC1)N1CC(=O)N2CCCc3ccccc3C2C1 (stereo not given) | inactive | –
12 | CCCC(=O)c1cc(O)c(O)cc1O | 4.86 µM (active) | –
13 | CCOc1cc([N+](=O)[O-])c(OCC)cc1N1CCOCC1 | inactive | –
14 | CSc1cnc(C)cn1 | inactive | –
15 | CC(CC(C)(C)C)CC(C)(C)CC(C)(C)C (stereo not given) | inactive | –
16 | Cc1cccc(C)c1NC(=O)c1cc(S(N)(=O)=O)c(Cl)cc1O | inactive | –
17 | C[C@@H]1CC[C@@]2(OC1)O[C@H]1C[C@H]3[C@@H]4CC[C@H]5C[C@@H](O)CC[C@]5(C)[C@H]4CC(=O)[C@]3(C)[C@H]1[C@@H]2C | – | -0.515% [at 8.39 µM]
18 | CC(C)=CCC1=C(O)c2ccccc2C(=O)C1=O | 60.8 µM (active) | –
19 | Cc1ccccc1C(=O)Nc1ccc(C(=O)N2CCCC(N(C)C)c3ccccc32)cc1 (stereo not given) | inactive | –
20 | C[C@@H]1C[C@H]2[C@@H]3CCC4=CC(=O)C=C[C@]4(C)[C@@]3(F)[C@@H](O)C[C@]2(C)[C@@]1(O)C(=O)CO | inactive | –

Row | Structure (SMILES) | Potency | activity, positive = activation
21 | CC[C@H]1OC(=O)[C@H](C)[C@@H](O[C@H]2C[C@@](C)(OC)[C@@H](O)[C@H](C)O2)[C@H](C)[C@@H](O[C@@H]2O[C@H](C)C[C@H](N(C)C)[C@H]2O)[C@](C)(OC)C[C@@H](C)C(=O)[C@H](C)[C@@H](O)[C@]1(C)O | inactive | –
22 | O=C(/C=C/c1ccccc1)OCCCc1ccccc1 | inactive | –
23 | COC(=O)CC#N | inactive | –
24 | CCOC(=O)CCc1ccccc1 | inactive | –
25 | OCC(O)c1ccccc1 (stereo not given) | inactive | –
26 | Oc1cc2ccccc2cc1O | inactive | –
27 | C=C(C)c1cccc(C(C)(C)N=C=O)c1 | inactive | –
28 | CCN(CC)CC(=O)Nc1c(C)cccc1C(=O)OC | inactive | –
29 | CCCCC(CC)(CO)CO | inactive | –
30 | C[C@H]1O[C@@H](n2cc(F)c(=O)[nH]c2=O)[C@H](O)[C@@H]1O | inactive | –
31 | CC1(C)S[C@@H]2[C@H](NC(=O)Cc3ccccc3)C(=O)N2[C@H]1C(=O)O (tested in a mixture with another compound) | inactive | –
32 | c1cc(N(CC2CO2)CC2CO2)ccc1Cc1ccc(N(CC2CO2)CC2CO2)cc1 (stereo not given) | 21.7 µM (active) | –
33 | O=C(O)Cc1ccc2c(c1)C(=O)c1ccccc1CO2 | inactive | –
34 | Oc1cccc2cc3cccc(O)c3c(O)c12 | inactive | –
35 | Cn1c(N)c(N=O)c(=O)n(C)c1=O | inactive | –
36 | CC(=O)[C@H]1CC[C@H]2[C@@H]3C=CC4=CC(=O)CC[C@@]4(C)[C@@H]3CC[C@]12C | inactive | –
37 | COc1c(N2CCNC(C)C2)c(F)cc2c(=O)c(C(=O)O)cn(C3CC3)c12 (stereo not given) | inactive | –
38 | C=CCSCC1Nc2cc(Cl)c(S(N)(=O)=O)cc2S(=O)(=O)N1 (stereo not given) | inactive | –
39 | CSc1nc(NC2CC2)nc(NC(C)(C)C)n1 | inactive | –
40 | Cc1c(C)c2c(c(C)c1O)CC[C@@](C)(CCC[C@H](C)CCC[C@H](C)CCCC(C)C)O2 | inactive | –
